Compound activity deposited in PubChem BioAssay by National Center for Advancing Translational Sciences (NCATS).
This is a sample that favours compounds with a hit; in the whole collection about 21% have one here.
VP16 counter: inhibits Gal4-VP16 luciferase reporter, ROR gamma counter-screen; Potency, µM (top dose mostly 53.6 µM), inactives show at the top dose activity, negative = inhibition, usual class: inhibitors; Drosophila S2 Gal4-VP16 UAS-luciferase, luminescence, 20 h; AID 2546; 3.5% of 310,000 active;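 further: Gal4-VP16 expression switched on by copper sulfate through the metallothionein promoter; potency means the concentration at half of the fitted maximal effect; nearly all actives have a fitted effect of over 50% in size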
ELG1 DNA repair: blocks ELG1-dependent DNA repair in HEK293T cells; 2.3% of 330,000 active; Potency, µM (series often up to 46.1 µM), for the others: top-dose activity change, negative = inhibition, actives largely listed as inhibitors; HEK293T ELG1-luciferase reporter, luminescence, 16 h; DNA damage induced by 5-fluorouridine; further: potency means the concentration at half of the fitted maximal effect; nearly all actives have a fitted effect of over 55% in size
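Quantitative HTS, concentration-response format. 2,000 cells/well co-treated with 5-fluorouridine and compound, 16 hr in 5% CO2 at 37 °C; ONE-Glo luminescence read after 30 min.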
TDP1 cell CPT: growth inhibition of DT40 Tdp1-/-;hTDP1 cells with camptothecin (screen for TDP1 inhibitors); chicken DT40 Tdp1-/-;hTDP1 cells + 20 nM CPT, ATP luminescence, 48 h; Potency, µM (titrated, usually from 46.2 µM), for the others: at the top dose activity change, negative = growth inhibition, hits mostly inhibitors; 12% of 420,000 active; AID 686979; further: potency means the concentration at half of the fitted maximal effect; nearly all actives have a fitted effect of over 55% in size
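Chicken DT40 Tdp1-/- cells stably complemented with human TDP1 were seeded at 400 cells/well in medium containing 20 nM camptothecin, exposed to pin-transferred compounds, and grown at 37 °C for at least 48 hr. Viability was read as ATP luminescence.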
DT40 TDP1 no CPT: qHTS for Inhibitors of human tyrosyl-DNA phosphodiesterase 1 (TDP1): qHTS in cells in absence of CPT; DT40 Tdp1-/- hTDP1 cells, no CPT, ATP luminescence, 48 h; Potency, µM (top dose mostly 46.2 µM), for inactives: at the top dose activity change, negative = growth inhibition, hits mostly inhibitors; 15% of 420,000 active; AID 686978, 2013; further: potency means the concentration at half of the fitted maximal effect; nearly all actives have a fitted effect of over 55% in size
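Stably hTDP1-transfected Tdp1-null chicken DT40 cells were treated with library compounds minus camptothecin and grown for at least 48 hr at 37 °C, after which cellular ATP was quantified by luminescence.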
RORgamma inh: blocks mouse ROR gamma transcriptional activity; P51450; Drosophila S2 Gal4-RORgamma UAS-luciferase reporter, 20 h; Potency, µM (titrated, usually from 53.6 µM), for inactives: at the highest dose activity change, negative = inhibition, actives largely listed as inhibitors; 5.4% of 310,000 active; further: potency means the concentration at half of the fitted maximal effect; nearly all actives have a fitted effect of over 60% in size
Target sequence (P51450 whole entry, looked up, the tested form may be a part): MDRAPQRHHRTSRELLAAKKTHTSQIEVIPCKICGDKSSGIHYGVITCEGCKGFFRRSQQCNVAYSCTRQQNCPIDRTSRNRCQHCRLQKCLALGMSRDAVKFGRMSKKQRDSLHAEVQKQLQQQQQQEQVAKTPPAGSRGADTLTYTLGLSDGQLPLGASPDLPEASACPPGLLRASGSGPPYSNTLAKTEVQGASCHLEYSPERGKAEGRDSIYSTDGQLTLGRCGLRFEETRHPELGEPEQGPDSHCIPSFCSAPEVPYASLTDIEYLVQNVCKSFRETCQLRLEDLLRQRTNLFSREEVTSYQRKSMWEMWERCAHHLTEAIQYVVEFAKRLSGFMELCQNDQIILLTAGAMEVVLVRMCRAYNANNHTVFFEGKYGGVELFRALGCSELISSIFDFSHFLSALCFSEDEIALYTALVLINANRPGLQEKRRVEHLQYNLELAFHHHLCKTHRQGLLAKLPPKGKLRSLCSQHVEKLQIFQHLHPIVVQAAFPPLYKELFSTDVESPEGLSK
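Stably transfected Drosophila Schneider cells are the test system, with ROR gamma fused to Gal4 and luciferase under UAS control; luminescence is read after 20 hr of 700 uM copper sulfate induction at ambient temperature.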
IL1B secr inh: blocks inflammasome-driven IL-1 beta release; activity change, % at 57.5 µM; THP-1 LPS/ATP IL-1B secretion, AlphaLISA, 16 h; hits give low values; 4.7% of 360,000 active; in the data active means activity change below about -50%; inconclusive means mostly about -30% to -49%
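Secreted IL-1B measured by AlphaLISA bead assay after 16 h compound exposure of THP-1 cells; compounds (final up to 57.5 uM) added 1 h before LPS (250 ng/mL) and ATP (1.25 mM) stimulation; lower signal means less secretion.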
ELG1 FLuc counter: luciferase inhibition in cell-free luciferin readout for ELG1 hits; 3% of 350 active; cell-free firefly luciferase luminescence counter-screen, ViewLux; Potency, µM (top dose mostly 46.1 µM), without a hit: at the top dose activity change, negative = inhibition, most hits filed as inhibitors; AID 624247; shares compounds with ELG1 DNA repair; further: potency means the concentration at half of the fitted maximal effect
ELG1-Luc inh: inhibits ELG1-dependent DNA repair in HEK293T cells, confirmed | shares compounds with ELG1 DNA repair | HEK293T ELG1-luciferase levels, luminescence; cells co-treated with 5-fluorouridine | Potency, µM (doses to about 46.1 µM), inactives show at the top dose activity change, negative = inhibition, hits mostly inhibitors | 68% of 670 active; further: potency means the concentration at half of the fitted maximal effect; nearly all actives have a fitted effect of over 55% in size
ELG1 MMS Luc: inhibits ELG1-dependent repair under MMS stimulation in HEK293T cells | 53% of 670 active | HEK293T luciferase-tagged ELG1 level, MMS stimulated | shares compounds with ELG1 DNA repair | Potency, µM (titrated, usually from 46.1 µM), for the others: at the highest dose activity change, negative = inhibition, actives largely listed as inhibitors | AID 624249; further: potency means the concentration at half of the fitted maximal effect; nearly all actives have a fitted effect of over 60% in size
ELG1 5-FU: confirmation of ELG1 repair inhibitors: viability with 5FU | shares compounds with ELG1 DNA repair | cell viability with 5-FU, ELG1-dependent repair | Potency, µM (series often up to 46.1 µM), for inactives: at the highest dose activity change, negative = viability loss, most hits filed as cytotoxic | 670 tested, under 10 active;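 further: ELG1-luc HEK293T cells cotreated with 5-fluorouridine at 10 µM final; potency means the concentration at half of the fitted maximal effect; viability measured 16 h after compound addition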
ELG1 MMS cell: confirmation of ELG1 repair inhibitors: viability with MMS | shares compounds with ELG1 DNA repair | Cell viability with MMS, ELG1-dependent DNA repair | Potency, µM (titrated, usually from 46.1 µM), for the others: top-dose activity change, negative = viability loss, most hits filed as cytotoxic | 33% of 670 active | AID 624251;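 further: ELG1-luc HEK293T cells co-treated with 10 µM MMS; potency means the concentration at half of the fitted maximal effect; viability read 16 h after compound addition; nearly all actives have a fitted effect of over 60% in size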
Cell viab unstim: affects unstimulated cell viability, ELG1 hit counter-screen | cell viability counter-screen, unstimulated, luminescence | shares compounds with ELG1 DNA repair | 8% of 900 active | Potency, µM (highest dose often 45.9 µM), for inactives: top-dose activity change, negative = loss of viability, actives largely listed as cytotoxic;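 further: potency means the concentration at half of the fitted maximal effect; compound exposure lasted 16 hours before reading; nearly all actives have a fitted effect of over 55% in size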
FLuc enzyme: counter-screen for ELG1 repair inhibitors: firefly luciferase inhibition; shares compounds with ELG1 DNA repair; purified firefly luciferase, luminescence counter-screen; Potency, µM (doses to about 57.5 µM), for inactives: at the highest dose activity, negative = inhibition, usual class: inhibitors; 10% of 350 active; further: potency means the concentration at half of the fitted maximal effect
Numbers without * were called inactive; ? = inconclusive; / = not tested or not shown. Unless noted, the call rests on the fitted dose curve; in most records, active means well fitted curve in the direction sought with a large enough effect; inconclusive means small, poorly fitted or top-dose-only effect, or another doubt; inactive means no such curve, though single readings can be large; an effect the other way counts as inactive or inconclusive. On the % scale 0 is the no-effect control and ±100 the full control effect.

SMILES	VP16 counter	ELG1 DNA repair	TDP1 cell CPT	DT40 TDP1 no CPT	RORgamma inh	IL1B secr inh	ELG1 FLuc counter	ELG1-Luc inh	ELG1 MMS Luc	ELG1 5-FU	ELG1 MMS cell	Cell viab unstim	FLuc enzyme
Nc1ccncc1Cl	2.1%	-1.4%	-5.7%	-13.3%	-7.5%	-4.9	/	/	/	/	/	/	/
CCC1OC2(C)C(O)C(/C=C/C=C/C=C/c3oc(=O)cc(OC)c3C)OC1(C)C2OC(C)=O (stereo unspecified)	/	/	/	/	0.0398µM*	/	?	2.23µM*	0.199µM*	-0.5%	0.158µM*	?	-9.5%
O=C(Nc1cc(C(F)(F)F)cc(C(F)(F)F)c1)c1cc(Cl)ccc1O	1µM*	/	/	/	0.891µM*	/	?	0.706µM*	0.354µM*	?	0.397µM*	?	-8.7%
Cc1cc(OC(=O)N(C)C)n(-c2ccccc2)n1	2.0%	-13.3%	16.5%	-8.9%	30.1%	6.7	/	/	/	/	/	/	/
CN1CCN(c2ccc(C(F)(F)F)cc2N)CC1	8.2%	7.8%	-6.0%	-10.3%	-20.2%	-3.3	/	/	/	/	/	/	/
C[C@@H]1O[C@@H](O[C@H]2C[C@@H](O)[C@]3(CO)[C@H]4[C@H](O)C[C@]5(C)[C@@H](C6COC(=O)C6)CC[C@]5(O)[C@@H]4CC[C@]3(O)C2)[C@H](O)[C@H](O)[C@H]1O (stereo partly specified)	-4.2%	1.46µM*	-9.1%	?	-7.0%	0.0	?	2.5µM*	1.58µM*	?	3.15µM*	?	3.0%
Nc1ccncc1	-3.7%	14.0%	-23.6%	15.2%	5.7%	18.1	/	/	/	/	/	/	/
Cc1ccccc1N1C(=O)CC(=O)N(c2ccccc2C)C1=O	-10.7%	4.3%	-0.3%	-9.9%	0.7%	4.6	/	/	/	/	/	/	/
NC(=S)c1cn(C2OC(CO)C(O)C2O)c2ncnc(N)c12 (stereo unspecified)	2.51µM*	0.411µM*	0.13µM*	0.164µM*	7.08µM*	-100.1*	?	0.158µM*	0.315µM*	-2.8%	1.99µM*	?	-0.1%
